Laboratory results taken from article PMC4336329 (PLoS ONE, 2015).
Among all 310,000 compounds or so, about 14,000 (4.5%) showed an effect of 50% or more. Effects have a minus sign here. Only a selection was taken, and strong results are over-represented in it overall.

Biological target: human ether-à-go-go-related gene (hERG) potassium channel (human, UniProt Q12809)
Test: primary screen, population patch clamp on CHO cells stably expressing hERG; higher = less effect of the substance
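Note: peak tail current of the secondary pulse compared with the same well before compound.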

Sequence of human ether-à-go-go-related gene (hERG) potassium channel (Q12809 whole entry, looked up): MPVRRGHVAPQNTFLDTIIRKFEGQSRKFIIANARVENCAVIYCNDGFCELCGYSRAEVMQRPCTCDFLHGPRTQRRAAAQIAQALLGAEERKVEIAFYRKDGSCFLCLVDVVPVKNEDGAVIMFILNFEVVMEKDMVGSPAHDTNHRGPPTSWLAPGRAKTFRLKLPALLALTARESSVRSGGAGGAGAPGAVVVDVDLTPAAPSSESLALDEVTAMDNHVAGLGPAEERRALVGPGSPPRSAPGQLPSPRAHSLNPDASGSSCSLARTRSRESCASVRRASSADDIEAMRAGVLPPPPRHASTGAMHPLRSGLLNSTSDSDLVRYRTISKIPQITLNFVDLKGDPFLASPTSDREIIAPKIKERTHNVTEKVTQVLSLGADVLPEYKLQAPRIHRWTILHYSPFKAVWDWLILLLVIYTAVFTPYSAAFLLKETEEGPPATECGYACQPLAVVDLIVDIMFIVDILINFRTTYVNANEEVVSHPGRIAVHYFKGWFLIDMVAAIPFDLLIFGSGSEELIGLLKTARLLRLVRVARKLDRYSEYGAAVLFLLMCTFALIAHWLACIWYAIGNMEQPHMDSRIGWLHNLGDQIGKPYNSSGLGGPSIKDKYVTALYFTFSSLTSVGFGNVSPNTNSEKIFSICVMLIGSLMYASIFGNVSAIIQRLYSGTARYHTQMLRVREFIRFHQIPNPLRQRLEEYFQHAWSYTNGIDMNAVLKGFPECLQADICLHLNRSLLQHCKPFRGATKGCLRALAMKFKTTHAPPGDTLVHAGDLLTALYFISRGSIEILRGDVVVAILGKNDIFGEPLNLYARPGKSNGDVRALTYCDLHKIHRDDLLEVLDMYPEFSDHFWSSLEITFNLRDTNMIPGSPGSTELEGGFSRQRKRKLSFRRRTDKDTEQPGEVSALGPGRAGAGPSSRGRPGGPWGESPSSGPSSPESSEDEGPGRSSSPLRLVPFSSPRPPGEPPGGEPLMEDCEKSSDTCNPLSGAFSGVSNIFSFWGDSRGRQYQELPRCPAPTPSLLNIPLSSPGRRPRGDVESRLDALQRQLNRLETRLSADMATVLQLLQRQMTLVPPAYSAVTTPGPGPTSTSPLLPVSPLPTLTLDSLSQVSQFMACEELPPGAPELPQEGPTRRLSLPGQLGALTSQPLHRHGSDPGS

Going from Cc1ccccc1C(=O)NC1CCN(Cc2nnnn2Cc2ccc(F)cc2)CC1 to Cc1ccc(Cn2nnnc2CN2CCC(NC(=O)c3ccccc3F)CC2)cc1, the “hERG current change (%, negative = inhibition) at 10uM” value rises from -40.9% to -27.2%.

First: COc1cccc(NC(=O)NC2CCN(Cc3nnnn3Cc3ccc(F)cc3)CC2)c1
Second: O=C(Nc1ccccc1F)NC1CCN(Cc2nnnn2Cc2ccc(F)cc2)CC1
The “hERG current change (%, negative = inhibition) at 10uM” value of the first is higher: -53.2% for the first, -69.2% for the second.

First: COCCn1nnnc1CN1CCC(NC(=O)Nc2cccc(OC)c2)CC1
Second: COc1cccc(NC(=O)NC2CCN(Cc3nnnn3Cc3ccc4c(c3)OCO4)CC2)c1
The “hERG current change (%, negative = inhibition) at 10uM” value of the first is higher: 8.3% for the first, -23.3% for the second.

First: OC(c1ccccc1)(c1ccccc1)C1CCN(C(=S)NCCc2ccccc2)CC1
Second: COc1ccc(CCNC(=S)N2CCN(S(=O)(=O)c3ccccc3F)CC2)cc1
The “hERG current change (%, negative = inhibition) at 10uM” value of the first is higher: 16.3% for the first, -3.68% for the second.

First: CN(CC(=O)Nc1cccc(F)c1)C(=O)C1CC(=O)N(Cc2ccco2)C1 (centres unmarked)
Second: CC(=O)c1cccc(NC(=O)N2CCC(C(=O)c3ccc(F)cc3)CC2)c1
The “hERG current change (%, negative = inhibition) at 10uM” value of the first is higher: -8% for the first, -28.1% for the second.

First: CN(Cc1ccccc1)CC(O)COc1ccc(CNCCc2cccnc2)cc1 (centres unmarked)
Second: O=C(Oc1ccc(Cl)cc1)c1ccc(COC(=O)c2cnccn2)cc1
The “hERG current change (%, negative = inhibition) at 10uM” value of the first is lower: -11.5% for the first, 14.9% for the second.

Compared with CCNC(=O)CN(c1ccc(C)cc1)S(=O)(=O)c1ccc(SC)cc1, CSc1ccc(S(=O)(=O)N(CC(=O)NCc2ccccn2)c2ccc(C)cc2)cc1 is lower in “hERG current change (%, negative = inhibition) at 10uM” value: -19% for the first, -59.3% for the second.

First: Cc1ccc(S(=O)(=O)N(CC(=O)NCc2ccccn2)c2ccc(Cl)cc2)cc1
Second: COc1ccc(S(=O)(=O)N(CC(=O)NCc2ccccn2)c2ccc(Cl)cc2)cc1
The “hERG current change (%, negative = inhibition) at 10uM” value of the first is lower: -29.7% for the first, 13.3% for the second.

Going from O=C(CN(c1cccc(Cl)c1)S(=O)(=O)c1ccc(Cl)cc1)NCc1ccccn1 to CN(CC(=O)NCc1ccccn1)S(=O)(=O)c1ccc(Cl)cc1, the “hERG current change (%, negative = inhibition) at 10uM” value rises from -53.1% to -12%.

Going from CCN(Cc1ccccc1)S(=O)(=O)c1ccc2c(c1)NC(=O)CS2 to COc1ccc(OC)c(NC(=O)c2ccccc2NC(=O)c2ccco2)c1, the “hERG current change (%, negative = inhibition) at 10uM” value falls from -44.5% to -75.6%.

Going from CN(CC(=O)Nc1ccccc1Br)C(=O)CN(C)C1CCCCC1 to O=C(COC(=O)C1CCC1)Nc1ccccc1Sc1ccccc1, the “hERG current change (%, negative = inhibition) at 10uM” value rises from 7.12% to 7.34%.

First: Cc1cccc(C)c1-n1c(C)cc(/C=N/NC(=O)c2ccncc2)c1C
Second: COc1cc(OC)cc(C(=O)Nc2c(C)nn(-c3ccccc3)c2C)c1
The “hERG current change (%, negative = inhibition) at 10uM” value of the first is lower: -12% for the first, -3.27% for the second.

Going from Cn1c(NC(=O)c2ccc(F)cc2)nc2ccccc21 to Cc1cc(-c2ccccc2)nc(N(C)NC(=O)c2ccc(Cl)cc2)c1S(C)(=O)=O, the “hERG current change (%, negative = inhibition) at 10uM” value falls from 21.5% to 0.236%.

Going from O=C(c1cc2cc([N+](=O)[O-])ccc2oc1=O)N1CCOCC1 to CCN1CCN(C(=O)c2cc3cc([N+](=O)[O-])ccc3oc2=O)CC1, the “hERG current change (%, negative = inhibition) at 10uM” value falls from -0.062% to -14.4%.

First: O=C(c1cc2cc([N+](=O)[O-])ccc2oc1=O)N1CCN(C2CCCCC2)CC1
Second: O=C(c1cc2cc([N+](=O)[O-])ccc2oc1=O)N1CCN(c2ncccn2)CC1
The “hERG current change (%, negative = inhibition) at 10uM” value of the first is lower: -72.5% for the first, -0.285% for the second.

Going from O=C(c1ccco1)N1CCN(C(=O)c2cc3ccccc3oc2=O)CC1 to O=C(c1ccco1)N1CCN(C(=O)c2cc3cc([N+](=O)[O-])ccc3oc2=O)CC1, the “hERG current change (%, negative = inhibition) at 10uM” value falls from -13.2% to -52.4%.

Going from Cc1ccc(S(=O)(=O)CCC(=O)Nc2ccc(Br)cc2)cc1 to O=C(Nc1ccc(C(=O)N2CCCCC2)cc1)c1ccc(Br)cc1, the “hERG current change (%, negative = inhibition) at 10uM” value rises from -7.37% to 3.55%.

Compared with CC(C)OC(=O)c1cc(C(=O)c2cc(F)ccc2O)coc1=N, COc1ccc(C(=O)Nc2ccc(Cl)cc2C(=O)NCCO)cc1 is lower in “hERG current change (%, negative = inhibition) at 10uM” value: -7.34% for the first, -53.8% for the second.

Going from Cl.O=C(O)C1=CCCNC1 to Cl.O=C(O)C1=CCNCC1, the “hERG current change (%, negative = inhibition) at 10uM” value rises from -54.4% to 17.6%.

Compared with COc1ccc(NC(=O)c2ccccc2NC(=O)c2ccco2)cc1, COc1ccc(NC(=O)c2ccccc2NC(=O)c2ccco2)c(OC)c1 is lower in “hERG current change (%, negative = inhibition) at 10uM” value: 18.5% for the first, -73.4% for the second.

Compared with COc1ccc(NC(=O)c2cc(Cl)ccc2NC(=O)c2ccco2)c(OC)c1, COc1ccccc1NC(=O)c1cc(Cl)ccc1NC(=O)c1ccco1 is higher in “hERG current change (%, negative = inhibition) at 10uM” value: -85.2% for the first, -1.81% for the second.

First: COc1ccc(C(=O)Nc2ccccc2NC(=O)c2ccco2)c(OC)c1
Second: COc1ccccc1C(=O)Nc1cc(C)ccc1NC(=O)c1ccco1
The “hERG current change (%, negative = inhibition) at 10uM” value of the first is higher: -21.9% for the first, -44.4% for the second.

First: COc1ccc(C(=O)Nc2ccc(Cl)cc2C(=O)NCc2ccco2)cc1
Second: COc1ccc(C(=O)Nc2ccc(Cl)cc2C(=O)NCCN2CCOCC2)cc1
The “hERG current change (%, negative = inhibition) at 10uM” value of the first is higher: -0.702% for the first, -12.3% for the second.

First: COc1ccccc1NC(=O)c1ccccc1NC(=O)c1cc(Cl)ccc1NC(=O)c1ccco1
Second: CCOc1ccccc1C(=O)Nc1cc(C)ccc1NC(=O)c1ccco1
The “hERG current change (%, negative = inhibition) at 10uM” value of the first is higher: 2.97% for the first, -75.3% for the second.

Going from Cc1ccc(NC(=O)c2ccco2)c(NC(=O)c2ccccc2C)c1 to COc1ccc(NC(=O)c2ccco2)c(OC)c1, the “hERG current change (%, negative = inhibition) at 10uM” value falls from 17.9% to 16.9%.

First: Cc1ccc(C(=O)OCC(=O)Nc2ccc3[nH]c(=O)[nH]c3c2)cc1S(=O)(=O)N1CCOCC1
Second: O=C(O)c1ccccc1C1Nc2ccccc2C(=O)N1CCCN1CCOCC1 (centres unmarked)
The “hERG current change (%, negative = inhibition) at 10uM” value of the first is lower: 4.19% for the first, 18.4% for the second.

First: O=C(O)c1ccc2c(c1)CCC2
Second: CN1CCc2c(sc(N)c2C(N)=O)C1
The “hERG current change (%, negative = inhibition) at 10uM” value of the first is higher: 9.54% for the first, 6.59% for the second.

Going from Cc1cc(NC(=O)C23CC4CC(CC(C4)C2)C3)n[nH]1 to Cc1cccc(NC(=S)N2CCCC2)c1, the “hERG current change (%, negative = inhibition) at 10uM” value rises from -0.917% to 11.1%.

First: CCOC(=O)c1c(-c2ccccc2)csc1NC(=O)c1nn(CC)cc1Br
Second: Cc1ccc(-n2c(C)nn(CCOc3ccccc3)c2=O)cc1
The “hERG current change (%, negative = inhibition) at 10uM” value of the first is higher: 6.4% for the first, 1.54% for the second.

Going from COc1ccc(NC(=O)CCC(=O)Nc2cc(OC)c(NC(=O)c3ccco3)cc2OC)c(OC)c1 to COc1ccc2nc(NC(=S)NC(=O)c3ccco3)sc2c1, the “hERG current change (%, negative = inhibition) at 10uM” value rises from 20.4% to 25.2%.

Going from C/C(=N/n1cnnc1)c1cccnc1 to C/C(=N\NC(=O)c1cc(-c2ccc(O)cc2)nc2ccccc12)c1cccnc1, the “hERG current change (%, negative = inhibition) at 10uM” value rises from -0.855% to 11.7%.

Going from C/C(=N\NC(=O)CCC(=O)Nc1ccc(C)c(C)c1)C1CC1 to COc1ccc(CCNC(=O)c2cnc3n(c2=O)CCS3)cc1OC, the “hERG current change (%, negative = inhibition) at 10uM” value falls from 10.7% to -5.87%.

Going from Cc1ccc2cc(C#N)c(N3CCN(C(=O)c4cccs4)CC3)nc2c1 to Cc1ccc2nc(N3CCN(C(=O)c4cccs4)CC3)c(C#N)cc2c1, the “hERG current change (%, negative = inhibition) at 10uM” value falls from -34.2% to -76.9%.

First: Cc1ccc2cc(C#N)c(N3CCN(C(=O)c4ccccc4)CC3)nc2c1
Second: Cc1ccc2nc(N3CCN(C(=O)c4ccc(F)cc4)CC3)c(C#N)cc2c1
The “hERG current change (%, negative = inhibition) at 10uM” value of the first is higher: -67.1% for the first, -73.6% for the second.

Compared with Cc1ccc2cc(C#N)c(N3CCN(C)CC3)nc2c1, Cc1ccc2nc(N3CCN(C)CC3)c(C#N)cc2c1 is lower in “hERG current change (%, negative = inhibition) at 10uM” value: 2.75% for the first, -42.3% for the second.

Going from COc1ccc(C(=O)N2CCN(c3nc4cc(C)ccc4cc3C#N)CC2)c(OC)c1 to COc1ccc2cc(C#N)c(N3CCN(C(=O)c4ccccc4C)CC3)nc2c1, the “hERG current change (%, negative = inhibition) at 10uM” value rises from -22.8% to -18.9%.

Compared with Cc1ccc2cc(C#N)c(N3CCCN(C(=O)c4cnccn4)CC3)nc2c1, COc1cc(C(=O)N2CCCN(c3nc4cc(C)ccc4cc3C#N)CC2)cc(OC)c1OC is lower in “hERG current change (%, negative = inhibition) at 10uM” value: -42.4% for the first, -53.5% for the second.

Going from CCc1ccc2nc(N3CCN(C)CC3)c(C#N)cc2c1 to Cc1cccc2cc(C#N)c(N3CCN(C)CC3)nc12, the “hERG current change (%, negative = inhibition) at 10uM” value rises from -54.3% to -46%.

Going from N#Cc1cccnc1N1CCN(C(=O)c2cccs2)CC1 to COc1ccccc1C(=O)N1CCN(c2nc3cc(C)c(C)cc3cc2C#N)CC1, the “hERG current change (%, negative = inhibition) at 10uM” value falls from -1.7% to -2.28%.

Compared with CCOc1ccc(N=Nc2c(C)[nH]n(-c3ccccc3)c2=O)cc1, COC(=O)/C=C1\SC(=Nc2ccccc2)NC1=O is lower in “hERG current change (%, negative = inhibition) at 10uM” value: 18.6% for the first, 9.64% for the second.

First: Cc1ccc(C(=O)N2CCCN(c3nc4cc5c(cc4cc3C#N)OCO5)CC2)cc1
Second: Cc1nnc2ccc(N3CCN(c4cccc(C(F)(F)F)c4)CC3)nn12
The “hERG current change (%, negative = inhibition) at 10uM” value of the first is higher: -0.619% for the first, -61.8% for the second.

First: Cc1nnc2ccc(N3CCN(c4ccccn4)CC3)nn12
Second: Cc1nnc2ccc(N3CCCC3)nn12
The “hERG current change (%, negative = inhibition) at 10uM” value of the first is lower: -57% for the first, 6.22% for the second.

Compared with Cc1nnc2ccc(-c3cccc(C(F)(F)F)c3)nn12, FC(F)(F)c1cccc(N2CCN(c3ccc4nnc(-c5ccccc5)n4n3)CC2)c1 is higher in “hERG current change (%, negative = inhibition) at 10uM” value: -9.04% for the first, -4.4% for the second.

First: Cc1nnc2ccc(N3CCCCC3)nn12
Second: S=c1[nH]c2ccc(Cl)cc2s1
The “hERG current change (%, negative = inhibition) at 10uM” value of the first is lower: 6.15% for the first, 21.1% for the second.

In the case of O=C(NCc1ccc(Cl)cc1)C(=O)Nc1nccs1, the “hERG current change (%, negative = inhibition) at 10uM” value is reported as 20.7%.
